Here are results for 65 compounds from ChEMBL document CHEMBL4513216, “Probing the Open Global Health Chemical Diversity Library for Multistage-Active Starting Points for Next-Generation Antimalarials” (ACS Infect Dis, 2020).

Out of some 69,000 compounds screened, about 8,600 (12%) showed an effect of 50% or more. Shown is part of a subset that was picked to be rich in strong results.

In this assay the test system is Plasmodium berghei. Kind of assay: Screen against P. berghei liver stage (PbLuc), transformed with Luciferase, at 10uM. It counts as functional, HepG2. Particulars: tested at 10 uM.
As for `Cc1nc(C)n(CC2CCCN2Cc2nc3ccccc3o2)n1` (stereo not given), the INHIBITION is given as 33.8%.

On to `Fc1cnc(N2CCCn3c(nnc3Cn3cccc3)C2)nc1`, for which the INHIBITION is reported as -23.4%.

In the case of `CC(Cn1cccn1)NC(=O)Nc1ccccn1` (stereo not given), the INHIBITION came out at -4.16%.

As to `COc1cccc(SCCCn2cnc3c(N)ncnc32)c1`, the INHIBITION stood at 52.1%.

For `COCCNc1ccc(CNC(=O)Nc2cn[nH]c2)cc1`, the INHIBITION is 6.14%.

Regarding `O=C1[C@H]2CN(Cc3ccc(F)cc3)C[C@H]2CN1CCN1CCCC1`, the INHIBITION is on record as 3.81%.

Turning to `Cn1ccnc1CN1CCC2(CC(=O)N(c3cccc(F)c3)C2)C1` (stereo not given), the INHIBITION is reported as 25.3%.

For `CCOc1ccnc(N2CCN(C(=O)CCc3ccncc3)CC2)n1`, the INHIBITION is -17%.

With `CSCCC(O)C(=O)N(C)Cc1cnn(-c2ccc(F)cc2)c1` (stereo not given), the INHIBITION is recorded as 24.2%.

As for `Cc1ccsc1CN(Cc1nc2c(cnn2C)c(=O)[nH]1)C(C)C`, the INHIBITION was 31.533%.

As for `CCOc1ncccc1CNc1nnc(C)c(C)c1C#N`, the INHIBITION is on record as -23.45%.

Turning to `CC(NCC1(N(C)C)CCOCC1)c1ccc(SC(F)F)cc1` (stereo not given), the INHIBITION is 40.5%.

Turning to `CCCN1CCCN(C(=O)C(CC)N2CCCC2=O)CC1` (stereo not given), the INHIBITION is reported as -3.99%.

`c1coc(CN2CCn3c(COCC4CC4)nnc3C2)c1`: the INHIBITION turned out to be 18.5%.

As for `Cc1nc(CN2CCCC23CCN(c2nc4ccccc4s2)CC3)co1`, the INHIBITION is 14.1%.

For the compound `CCCN1CCCN(C(=O)Nc2ccc3c(c2)OCO3)CC1`, the INHIBITION is given as -42.1%.

For `Fc1cnc(N2CCC3(COCc4cnc(NCC5CC5)nc43)C2)nc1` (stereo not given), the INHIBITION amounted to -53.2%.

For `Cc1ccc(CN2CCc3nnc(CN4CCCC4=O)n3CC2)o1`, the INHIBITION turned out to be 3.81%.

`COC(=O)c1sc(C(F)(F)F)cc1OC`: the INHIBITION is listed as 43.2%.

Take `OC1(c2ccc(F)cc2)CCN(Cc2ccccc2N2CCCC2)CC1`: the INHIBITION worked out at 43.4%.

In the case of `CCN1CCCC(CN(C)c2nccc(-c3ccc(C)nc3C)n2)C1` (stereo not given), the INHIBITION was found to be 76.7%.

As to `CCc1nnc2n1CCN(C(=O)c1csc(-c3cnn(C)c3)n1)C2`, the INHIBITION worked out at 29.7%.

In the case of `c1cncc(N2CCOC3(CCCN(c4nncs4)C3)C2)c1` (stereo not given), the INHIBITION turned out to be 26.3%.

With `CC(C)N1CCC2(CC1)C(=O)N(c1cccnc1)c1ccc(F)cc12`, the INHIBITION was 28.2%.

Take `Cc1cc(C)c(C(=O)N2CCOC(c3cccs3)C2)c(=O)[nH]1` (stereo not given): the INHIBITION is -18.6%.

Consider `Fc1ccc(Cn2ncc3c2CN(c2noc(C4CC4)n2)C3)cc1`, for which the INHIBITION is given as 33.3%.

As to `CCN1CCN(CCCNC(=O)NC(C)c2nncn2C)CC1` (stereo not given), the INHIBITION is listed as 40%.

As for `CS(=O)(=O)N1CC2(CCN(CC3CCCCC3)CC2)Cc2ccccc21`, the INHIBITION amounted to 46.6%.

For the compound `OCc1cc2ccccc2nc1NCC1CCN(CC(F)(F)F)C1` (stereo not given), the INHIBITION is listed as 63.8%.

Take `Fc1ccccc1CN1CCC[C@@H](Cn2nnc(-c3cccs3)n2)C1`: the INHIBITION is recorded as 22.62%.

Consider `CCn1cc2c(n1)C(COC)CN(C(=O)CCOc1ccccc1)C2` (stereo not given), for which the INHIBITION came to -37.9%.

Consider `O=C(Nc1cccnc1)[C@H]1C[C@H]2CN(C(=O)NC3CCCC3)C[C@@H]1O2`, for which the INHIBITION was 9.67%.

`CCc1ccc(CN2CCC3(CC2)C(=O)N(C)CCN3CC2CC2)cc1`: the INHIBITION is -17.1%.

On to `CCCn1cc(-c2ccnc(NC3CCc4ccccc4C3)n2)c(C)n1` (stereo not given), for which the INHIBITION came out at 89.6%.

`COc1cc(CN(C)C(=O)Cc2c(C)nn(C)c2C)ccc1OC(F)F`: the INHIBITION is given as 93.4%.

On to `Clc1ccc2cccnc2c1CN1CCCCC1Cn1cncn1` (stereo not given), for which the INHIBITION was 45.65%.

Regarding `COC(=O)c1cccn1C1CCN(C(=O)c2c(C)noc2C)CC1`, the INHIBITION is recorded as 36.1%.

Take `CN(C)c1cc(C2CCCN(S(=O)(=O)c3cn(C)cn3)C2)ccn1` (stereo not given): the INHIBITION is -44.2%.

Turning to `NC(=O)CS(=O)(=O)Cc1cc(Cl)c2c(c1)OCCCO2`, the INHIBITION turned out to be -125%.

For `COCCS(=O)(=O)NCc1ccc(N(C)C)c(C)c1`, the INHIBITION was 2.65%.

Consider `Cc1ccc(C(=O)N(C)CCCc2cnn(C)c2)cc1N1CCNC1=O`, for which the INHIBITION came out at 58.8%.

Turning to `NC(=O)CCC1CCCN(c2ccc3c(Cl)ccnc3c2F)C1` (stereo not given), the INHIBITION is listed as 38%.

Consider `COc1ccc(CN2CCn3cc(Cn4cccn4)nc3C2)cc1`, for which the INHIBITION stood at 7.9%.

Consider `CC(=O)N1CCCC(C(=O)NCCc2ccc(F)c(Br)c2)C1` (stereo not given), for which the INHIBITION is given as 9.72%.

Consider `Cc1noc(C)c1CN1CCC(c2ccnn2CCO)CC1`, for which the INHIBITION came out at -43.5%.

`COc1ccc(S(=O)(=O)C2CCN(C(=O)c3cc(C)cs3)CC2)cc1`: the INHIBITION was 65.2%.

As for `CN1CCC(CNC(=O)c2ccc3cccc(Cl)c3n2)C1` (stereo not given), the INHIBITION came to 9.4%.

As for `N#Cc1cccnc1NCCNC(=O)N1CCCC(N2CCCC2)C1` (stereo not given), the INHIBITION is 24.6%.

Regarding `CC(C)(CO)Nc1ccc(-c2nc(-c3ccccc3F)no2)cn1`, the INHIBITION came to 91.3%.

Turning to `COc1cc(OC)cc(N2CCC(NC(=O)c3cccn3C)CC2)c1`, the INHIBITION amounted to 62.5%.

On to `COC(=O)CN1CCN(c2nc3c(s2)c(C)nn3C)C(C)C1=O` (stereo not given), for which the INHIBITION is 52.9%.

Regarding `O=C(NCCNc1ccc(C(F)(F)F)cn1)c1ccc(F)cc1Cl`, the INHIBITION was 3.73%.

As for `COc1c(C2CCCN2C(=O)c2c[nH]c3ncccc23)c(C)nn1C` (stereo not given), the INHIBITION is 44.3%.

`CC(C)(Cn1cnc(-c2ccccc2)c1-c1ccco1)N1CCOCC1`: the INHIBITION worked out at 51.7%.

For `O=C(O)c1ccc(N2CCC(Oc3ccc(Cl)cc3)CC2)nc1`, the INHIBITION was 29.4%.

Take `CCc1n[nH]c(C2CN(C(=O)c3ccc4c(c3)CCCC4)CCO2)n1` (stereo not given): the INHIBITION stood at -43.6%.

In the case of `O=C(NCCCn1nc2ccccn2c1=O)NCCC1CCC1`, the INHIBITION turned out to be 37.9%.

For the compound `CN(C)CCOC[C@H]1CC[C@H]2[C@H](CCN2C(=O)c2ccoc2)O1`, the INHIBITION is reported as 34.6%.

Turning to `CCOCCCNC(=O)C1(C)CCC(=O)N1c1ccccc1F` (stereo not given), the INHIBITION was found to be 37.4%.

Turning to `CN(Cc1cccc(F)c1)C(=O)CN1CCCC(Cn2cncn2)C1` (stereo not given), the INHIBITION amounted to 75.2%.

As for `CN(C)c1cc(C2CCCN(S(=O)(=O)C3CCCC3)C2)ccn1` (stereo not given), the INHIBITION stood at 54.4%.

In the case of `N#CCCN(Cc1cccnc1)C(=O)c1ccc(OCC2CC2)cc1`, the INHIBITION came out at -92.2%.

As to `CC(C)OCc1ccccc1CNC(=O)C(C)S(=O)(=O)C(C)C` (stereo not given), the INHIBITION was 3.84%.

For the compound `CN(C)C(=O)CC1CC2(CCN(Cc3ccco3)CC2)c2ccccc21` (stereo not given), the INHIBITION is on record as 75%.

On to `NC(=O)c1ccc(CN2CCCC(N3CCCCCC3)C2)cc1` (stereo not given), for which the INHIBITION stood at 22%.
